Source: PubChem BioAssay (National Center for Advancing Translational Sciences (NCATS))
Sampled rows, rich in hits. Any-hit rate of the full collection: about 6%.
D1 potentiator – Potentiators of Human D1 Dopamine Receptor: qHTS | D(1A) dopamine receptor (Homo sapiens), P21728 | AID 504651, 2011 | actives 0.036% (n = 360,000) | HEK293 TREx D1 cells, calcium flux, dopamine EC20 potentiation | potentiation, % at 10 µM; in the data active = potentiation above about 30%
Target sequence (P21728 whole entry, looked up): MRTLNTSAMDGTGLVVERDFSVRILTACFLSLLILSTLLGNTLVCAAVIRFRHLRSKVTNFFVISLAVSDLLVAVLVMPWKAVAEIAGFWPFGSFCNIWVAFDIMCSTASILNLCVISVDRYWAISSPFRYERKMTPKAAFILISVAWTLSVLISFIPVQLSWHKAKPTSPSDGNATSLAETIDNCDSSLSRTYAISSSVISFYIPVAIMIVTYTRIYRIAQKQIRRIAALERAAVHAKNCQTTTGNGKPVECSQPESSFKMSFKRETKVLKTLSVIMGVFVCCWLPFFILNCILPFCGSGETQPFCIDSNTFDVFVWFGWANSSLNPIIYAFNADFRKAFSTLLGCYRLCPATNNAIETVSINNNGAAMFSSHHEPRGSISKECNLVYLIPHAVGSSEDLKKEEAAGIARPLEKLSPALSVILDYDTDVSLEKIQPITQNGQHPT
DRD3 agonist – qHTS of D3 Dopamine Receptor Agonist: qHTS | actives 0.58% (n = 410,000) | max activation, % | D3R DiscoveRx beta-arrestin cells, luminescence, 90 min | AID 652048, 2013; in the data active = max activation above about 30%
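Agonist mode: compounds and dopamine controls were applied to plated cells for 90 min at 37 degrees C after an overnight attachment at 1500 cells/well. Luminescent read-out followed 30 - 60 minutes at room temperature with DiscoveRx detection reagent.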
D1 antagonist – Antagonist of Human D 1 Dopamine Receptor: qHTS. activity change, negative = inhibition, % at 10 µM. actives 3.2% (n = 360,000). HEK293 TREx D1 cells, calcium flux, dopamine EC80; stronger effect = lower value; in the data active = activity change below about -30%
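HEK293 T-REx cells expressing inducible, force-coupled D1 receptor; no-wash Ca dye, 30–90 min RT. Cmpd → 180 s read at 1 Hz → EC80 DA → 180 s read.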
D3 antag – qHTS of D3 Dopamine Receptor Antagonist: qHTS | D(3) dopamine receptor (Homo sapiens), P35462 | D3R cells, DiscoveRx beta-arrestin luminescence, antagonist mode; stronger effect = lower value | max response, negative = inhibition, % | actives 2.5% (n = 360,000); in the data active = max response below about -50%
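Cells expressing the human receptor were seeded at 1500 cells/well, incubated overnight at 37 degrees C in 5% CO2, then exposed to library compounds with dopamine controls for 90 minutes at 37 degrees C before luminescent detection.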
D1 ag – Allosteric Agonists of the Human D1 Dopamine Receptor: qHTS; D(1A) dopamine receptor (Homo sapiens), P21728; HEK293 T-REx D1 cells, calcium flux, agonist mode; AID 504660, 2011; activation, % at 2 µM; actives 1% (n = 360,000); in the data active = activation above about 30%
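Inducible HEK293 T-REx D1 cells, force-coupled to calcium signalling, were plated at 4000 cells/well with tetracycline and held overnight at 30 C. After no-wash calcium dye loading, compound-evoked calcium rise over 180 s flagged agonists.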
Each line names hits and unclear results; the compound was inactive in the other large screens.

Cn1ncc(Cl)c1C(=O)N/N=C/c1cccc(OC2CSC2)c1	D1 antagonist -44.6
O=C(c1ccc(COc2ccccc2Br)cc1)N1CCCCCC1	D1 antagonist -37, D3 antag inconclusive
O=C(C1CCN(S(=O)(=O)c2cccc3nsnc23)CC1)N1CCc2ccccc2C1	D1 antagonist -44
CCOc1ccccc1C1CC(=O)Nc2c1c(=O)n(C)c1ncnn21 (configuration not stated)	none (no result: D3 antag)
Cc1ccc2nc(/C(C#N)=C\c3ccc([N+](=O)[O-])o3)[nH]c2c1	none
CCOC(=O)c1ccc(NC(=O)C(CC)Sc2nc3ccncc3[nH]2)cc1 (configuration not stated)	D1 ag 53 (no result: D3 antag)
Cc1ccccc1Cn1c(=O)n(CCCCC(=O)NCc2ccc3c(c2)OCO3)c(=O)c2ccccc21	none (no result: D3 antag)
Cc1cc(N/N=C/c2ccc(O)c(C)c2O)nc(-c2ccccc2O)n1	D1 antagonist -32
O=C(NCCc1ccc(F)cc1)C(=O)NCC(c1cccs1)S(=O)(=O)c1cccs1 (configuration not stated)	D1 ag 42.0 (no result: D1 antagonist, D3 antag)
COc1ccc(CCNC(=O)C2(C)CCC(=O)N2Cc2ccc(F)cc2Cl)cc1OC (configuration not stated)	D1 antagonist -33
CSc1ccc(OC2(C)CCN(Cc3ccc(C(C)C)cc3)C2)cc1 (configuration not stated)	D3 antag -61.4 (no result: D1 potentiator, D1 antagonist, D1 ag)
CCCCNC(=O)CCCn1c(=O)c2ccccc2n(CC(=O)Nc2ccccc2OCC)c1=O	none (no result: D3 antag)
C#CCN1C(=O)S/C(=C/C=C/c2ccc(N(C)C)cc2)C1=O	D1 ag 98.2
FC(F)(F)c1cccc(CN2CCC(c3cc(-c4cccs4)n[nH]3)CC2)c1	D3 antag -80.5
CCN(CC)c1ccc(NC(=O)c2c(C)nn(-c3ccc(F)cc3)c2-n2cccc2)c(C)c1	none (no result: D3 antag)
COCCn1c(=NC(=O)c2nc3ccccc3s2)sc2cc(S(C)(=O)=O)ccc21	D1 antagonist -85
COCCCn1c(SCc2ccccc2)nc2cc(OC)c(OC)cc2c1=N	DRD3 agonist 31 (no result: D1 potentiator, D1 antagonist, D1 ag)
Cc1ccc(-c2n[nH]c(=S)c3ccccc23)cc1	D1 antagonist -35
O=S(=O)(CCNCCc1ccccc1)NCc1ccccc1	D3 antag inconclusive (no result: D1 potentiator, D1 antagonist, D1 ag)
COc1ccccc1NC(=O)Nc1nc(C(N)CCc2ccccc2)cs1 (configuration not stated)	D3 antag -96 (no result: D1 potentiator, D1 antagonist, D1 ag)
Cc1ccc(-c2nc3cccnc3s2)cc1NC(=O)C(C)C	D1 ag 30 (no result: D3 antag)
O=C(O)c1cccc(-n2c(/C=C/c3ccccc3)nc3ccccc3c2=O)c1	none
COC(=O)c1ccc(NC(=O)c2cn(-c3ccccc3)nc2-c2ccncc2)cc1	D3 antag -67.2
CO/N=C(\C(=O)N[C@@H]1C(=O)N2C(C(=O)O)=C(CSc3nnnn3C)CS[C@H]12)c1csc(N)n1	none (no result: D1 potentiator, D1 antagonist, D3 antag, D1 ag)
Cc1cc(C)nc(NC2=NCC(=O)N2c2cc(Cl)cc(Cl)c2)n1	none
O=C(CN(Cc1ccccc1F)S(=O)(=O)c1ccc(Cl)cc1)NCCC1=CCCCC1	none
O=C1CC(SCc2nc3ccccc3[nH]2)C(=O)N1c1ccc(F)cc1 (configuration not stated)	D3 antag -66
COc1cccc(N2C(=O)C(CC(=O)Nc3cccc(F)c3)N(C(C)C)C2=O)c1 (configuration not stated)	none (no result: D3 antag)
N#Cc1ccc(COC(=O)C2CC(=O)N(CCc3ccccc3)C2)cc1 (configuration not stated)	none
Cc1ccn(CC(=O)N/N=C/c2cc([N+](=O)[O-])ccc2O)n1	D3 antag inconclusive
Cc1ccc(NC(=O)c2oc3ccccc3c2NC(=O)C2CCCCC2)cc1	none (no result: D3 antag)
COC(=O)c1[nH]c2ccc(Br)cc2c1NC(=O)CN1CCCCC1CCO (configuration not stated)	D1 antagonist -40.6
COc1ccc(CCNc2ncnc3c2cnn3-c2ccc(F)cc2)cc1	D1 antagonist -38.1 (no result: D3 antag)
COc1ccc(CNC(=O)c2cccn2-c2nnc(N3CCCCC3)s2)c(OC)c1	none (no result: D3 antag)
CC1CCN(CCC(=O)N2CCCc3c2c(=O)oc2ccc(O)cc32)CC1	D3 antag -63.1
Cc1cc(C)cc(N2CCCn3c2nc2c3c(=O)n(CC(=O)OCc3ccccc3)c(=O)n2C)c1	none
CCCN(CCC)c1ncnc2c1cnn2-c1ccc(OC)cc1	DRD3 agonist 33.7
